Measurements: PubChem BioAssay AID1159580 (chemical genetic matrix, 2015)
Several values for one entry are separate records, joined by “and”; a condition that tells them apart may be missing. Equal entries are not always repeated. Hit rate of the full screen: of about 5,500 compounds, about 2,000 (36%) were called active. Inconclusive results (about 18%) are left out. No stated cut-off is given here; in the data, active means normalized growth mostly below about 0.91 (no sharp cut-off); inconclusive means no clear call, values can overlap the other calls; inactive means mostly above about 0.92. The list shows a part of the results.

Assay: chemical genetic growth profiling, strain panel (AID 1159580);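 further: tested at 20 µM; growth read once vehicle control cultures reached saturation at 30 °C; 1 = growth at the plate median or of vehicle wells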
Conditions: S. cerevisiae deletion strains, growth OD

Measured: normalized growth

COc1ccc([C@H]2Oc3cc(OC)cc(OC)c3C[C@H]2O)cc1
inactive: locus YAL013W, strain DEP1, stronger effect = lower value 1.01 | locus YAL021C, strain ccr4, stronger effect = lower value 1 | locus YAL026C, strain drs2, stronger effect = lower value 0.995 | locus YAL030W, strain snc1, stronger effect = lower value 0.993 | locus YBL061C, strain skt5, stronger effect = lower value 0.997 | locus YBR009C, strain hhf1, stronger effect = lower value 1.01 | locus YBR021W, strain FUR4, stronger effect = lower value 1.06 | locus YBR023C, strain chs3, stronger effect = lower value 1 | locus YBR171W, strain sec66, stronger effect = lower value 0.98 | locus YBR229C, strain ROT2, stronger effect = lower value 1 | locus YBR231C, strain swc5, stronger effect = lower value 1.01 | locus YBR279W, strain paf1, stronger effect = lower value 0.994 | locus YCL011C, strain gbp2, stronger effect = lower value 0.997 | locus YCL016C, strain dcc1, stronger effect = lower value 1 | locus YCL029C, strain bik1, stronger effect = lower value 1.01 | locus YCL061C, strain MRC1, stronger effect = lower value 0.987 | locus YCL069W, strain vba3, stronger effect = lower value 0.996 | locus YCR088W, strain abp1, stronger effect = lower value 0.999 | locus YDL005C, strain med2, stronger effect = lower value 0.996 | locus YDL035C, strain GPR1, stronger effect = lower value 1.05 | locus YDL040C, strain nat1, stronger effect = lower value 1 | locus YDL074C, strain BRE1, stronger effect = lower value 1.12 | locus YDL101C, strain DUN1, stronger effect = lower value 1.01 | locus YDL185W, strain tfp1, stronger effect = lower value 1.01 | locus YDL192W, strain arf1, stronger effect = lower value 1 | locus YDR001C, strain nth1, stronger effect = lower value 0.998 | locus YDR069C, strain doa4, stronger effect = lower value 1.01 | locus YDR101C, strain arx1, stronger effect = lower value 0.983 | locus YDR137W, strain rgp1, stronger effect = lower value 0.867 | locus YDR159W, strain sac3, stronger effect = lower value 0.998 | locus YDR162C, strain NBP2, stronger effect = lower value 1.03 | locus YDR195W, strain ref2 1.05 | locus YDR297W, strain sur2, stronger effect = lower value 1 | locus YDR318W, strain mcm21, stronger effect = lower value 1 | locus YDR334W, strain swr1, stronger effect = lower value 1.01 | locus YDR335W, strain msn5, stronger effect = lower value 1 | locus YDR388W, stronger effect = lower value 1.01 | locus YDR392W, strain spt3, stronger effect = lower value 0.948 | locus YDR502C, strain sam2, stronger effect = lower value 1.01 | locus YEL003W, strain gim4, stronger effect = lower value 0.996 | locus YEL037C, strain rad23, stronger effect = lower value 0.989 | locus YEL061C, strain CIN8 (second series), stronger effect = lower value 1 | locus YEL061C, strain CIN8, stronger effect = lower value 1.02 | locus YER015W, strain faa2, stronger effect = lower value 1 | locus YER016W, strain bim1, stronger effect = lower value 0.994 | locus YER110C, stronger effect = lower value 0.987 | locus YER111C, strain swi4, stronger effect = lower value 0.998 | locus YER155C, strain BEM2 (second series), stronger effect = lower value 1.01 | locus YER155C, strain BEM2, stronger effect = lower value 1 | locus YER167W, strain BCK2, stronger effect = lower value 1 | locus YFR010W, strain ubp6, stronger effect = lower value 1.01 | locus YGL078C, strain dbp3, stronger effect = lower value 1.02 | locus YGL086W, strain mad1, stronger effect = lower value 0.999 | locus YGL167C, strain pmr1, stronger effect = lower value 0.989 | locus YGL173C, strain kem1, stronger effect = lower value 1 | locus YGL227W, strain vid30, stronger effect = lower value 1 | locus YGL240W, strain doc1, stronger effect = lower value 1.01 | locus YGL248W, strain PDE1, stronger effect = lower value 1.05 | locus YGL253W, strain hxk2, stronger effect = lower value 0.996 | locus YGR135W, strain pre9, stronger effect = lower value 1.07 | locus YGR252W, strain gcn5, stronger effect = lower value 1.08 | locus YHR013C, strain ard1, stronger effect = lower value 1.05 | locus YHR027C, strain rpn1, stronger effect = lower value 0.992 | locus YHR030C, strain SLT2, stronger effect = lower value 0.985 | locus YHR079C, strain IRE1 (second series), stronger effect = lower value 1.02 | locus YHR079C, strain IRE1, stronger effect = lower value 0.994 | locus YHR094C, strain hxt1, stronger effect = lower value 1.01 | locus YHR129C, strain ARP1, stronger effect = lower value 1.02 | locus YHR142W, strain chs7, stronger effect = lower value 0.981 | locus YHR200W, strain rpn10, stronger effect = lower value 1.03 | locus YIL066C, strain RNR3, stronger effect = lower value 1.02 | locus YIL073C, strain SPO22, stronger effect = lower value 1.07 | locus YIL125W, strain kgd1, stronger effect = lower value 1 | locus YIR030C, strain dcg1, stronger effect = lower value 0.99 | locus YJL092W, strain hpr5, stronger effect = lower value 0.997 | locus YJL095W, strain BCK1 (second series), stronger effect = lower value 1 | locus YJL095W, strain BCK1, stronger effect = lower value 1.04 and 1 | locus YJL115W, strain asf1, stronger effect = lower value 1.01 | locus YJL129C, strain trk1, stronger effect = lower value 1.04 | locus YJL134W, strain LCB3, stronger effect = lower value 1 | locus YJL154C, strain vps35, stronger effect = lower value 0.989 | locus YJL164C, strain tpk1, stronger effect = lower value 1.01 | locus YJL166W, strain qcr8, stronger effect = lower value 0.994 | locus YJL168C, strain set2, stronger effect = lower value 1 | locus YJL187C, strain SWE1 (second series), stronger effect = lower value 1.03 | locus YJL187C, strain SWE1, stronger effect = lower value 1 | locus YJR043C, strain POL32, stronger effect = lower value 1.08 | locus YJR066W, strain TOR1, stronger effect = lower value 0.938 | locus YKL009W, strain mrt4, stronger effect = lower value 1.03 | locus YKL068W, stronger effect = lower value 1 | locus YKL085W, strain MDH1 (second series), stronger effect = lower value 0.99 | locus YKL085W, strain MDH1, stronger effect = lower value 0.99 | locus YKL160W, strain elf1, stronger effect = lower value 0.994 | locus YKL190W, strain CNB1, stronger effect = lower value 1.02 | locus YKR001C, strain vps1, stronger effect = lower value 0.99 | locus YKR026C, strain gcn3, stronger effect = lower value 0.999 | locus YKR091W, strain srl3, stronger effect = lower value 1 | locus YLL001W, strain dnm1, stronger effect = lower value 0.988 | locus YLL026W, stronger effect = lower value 1 | locus YLL041C, strain sdh2, stronger effect = lower value 0.985 | locus YLR027C, strain aat2, stronger effect = lower value 0.997 | locus YLR039C, strain RIC1, stronger effect = lower value 1.1 | locus YLR058C, strain SHM2, stronger effect = lower value 1.01 | locus YLR102C, strain apc9, stronger effect = lower value 0.997 | locus YLR113W, strain HOG1, stronger effect = lower value 0.983 | locus YLR221C, strain rsa3, stronger effect = lower value 1 | locus YLR258W, strain gsy2, stronger effect = lower value 0.995 | locus YLR262C, strain YPT6 (second series), stronger effect = lower value 0.914 | locus YLR268W, strain sec22, stronger effect = lower value 1.01 | locus YLR320W, strain mms22, stronger effect = lower value 0.999 | locus YLR342W, strain FKS1 (second series), stronger effect = lower value 0.997 | locus YLR342W, strain FKS1, stronger effect = lower value 0.994 | locus YLR357W, strain rsc2, stronger effect = lower value 1.07 | locus YLR370C, strain arc18, stronger effect = lower value 0.99 | locus YLR371W, strain rom2, stronger effect = lower value 1.04 | locus YLR384C, strain iki3, stronger effect = lower value 0.994 | locus YLR418C, strain cdc73, stronger effect = lower value 1.06 | locus YML016C, strain PPZ1, stronger effect = lower value 0.998 | locus YML032C, strain rad52, stronger effect = lower value 1.01 | locus YML120C, strain ndi1, stronger effect = lower value 1.01 | locus YML124C, strain tub3, stronger effect = lower value 1 | locus YMR058W, strain fet3, stronger effect = lower value 0.997 | locus YMR078C, strain ctf18, stronger effect = lower value 1.01 | locus YMR125W, strain sto1, stronger effect = lower value 1.01 | locus YMR129W, stronger effect = lower value 1 | locus YMR205C, strain PFK2, stronger effect = lower value 1.02 | locus YMR223W, strain ubp8, stronger effect = lower value 1 | locus YMR231W, strain pep5, stronger effect = lower value 0.989 | locus YMR307W, strain GAS1, stronger effect = lower value 1.31 | locus YNL067W, strain RPL9B, stronger effect = lower value 1.02 | locus YNL071W, strain lat1, stronger effect = lower value 0.994 | locus YNL183C, strain NPR1, stronger effect = lower value 0.932 | locus YNL209W, strain ssb2, stronger effect = lower value 0.994 | locus YNL233W, strain BNI4, stronger effect = lower value 1.06 | locus YNL248C, strain rpa49, stronger effect = lower value 1.01 | locus YNL250W, strain rad50, stronger effect = lower value 1.05 | locus YNL271C, strain bni1, stronger effect = lower value 0.995 | locus YNL298W, strain CLA4, stronger effect = lower value 0.975 | locus YNL307C, strain MCK1, stronger effect = lower value 1.02 | locus YNL322C, strain KRE1 (second series), stronger effect = lower value 1 | locus YNL322C, strain KRE1, stronger effect = lower value 1.01 | locus YNR049C, strain mso1, stronger effect = lower value 1 | locus YNR052C, strain pop2, stronger effect = lower value 1.02 | locus YOL012C, strain htz1 1.39 | locus YOL147C, strain pex11, stronger effect = lower value 0.994 | locus YOR001W, strain rrp6, stronger effect = lower value 0.992 | locus YOR061W, strain CKA2, stronger effect = lower value 1 | locus YOR069W, strain VPS5, stronger effect = lower value 0.996 | locus YOR070C, strain gyp1, stronger effect = lower value 0.99 | locus YOR080W, strain dia2, stronger effect = lower value 1.01 | locus YOR083W, strain WHI5, stronger effect = lower value 0.993 | locus YOR106W, strain vam3, stronger effect = lower value 0.999 | locus YOR136W, strain idh2, stronger effect = lower value 1 | locus YOR144C, strain elg1, stronger effect = lower value 1 | locus YOR184W, strain ser1, stronger effect = lower value 0.94 | locus YOR231W, strain MKK1, stronger effect = lower value 1 | locus YOR265W, strain rbl2, stronger effect = lower value 0.999 | locus YOR270C, strain vph1, stronger effect = lower value 0.976 | locus YOR290C, strain snf2, stronger effect = lower value 1.01 | locus YOR316C, strain cot1, stronger effect = lower value 1.02 | locus YPL051W, strain arl3, stronger effect = lower value 0.984 | locus YPL055C, strain LGE1, stronger effect = lower value 1.09 | locus YPL078C, strain atp4, stronger effect = lower value 0.995 | locus YPL106C, strain sse1, stronger effect = lower value 1.07 | locus YPL240C, strain hsp82, stronger effect = lower value 0.986 | locus YPL256C, strain CLN2, stronger effect = lower value 0.972 | locus YPR119W, strain clb2, stronger effect = lower value 0.99 | locus YPR141C, strain kar3, stronger effect = lower value 0.998 | locus YPR163C, strain tif3, stronger effect = lower value 1.01 | locus YPR167C, strain met16, stronger effect = lower value 1.01 | strain wtn01, stronger effect = lower value 0.992
